Reference: PubChem BioAssay (NCATS)
Values joined by “and” are separate entries in the source; they are usually repeats but may differ in a detail not shown here. Equal values may be shown once. Records with an inconclusive call do not appear. A structure can be active in one record and inactive in another. Active and inactive are the calls of the source. Unless noted, calls follow the shape of the dose curve; as a rule, active = well fitted curve in the direction sought with a large enough effect; inconclusive = small, poorly fitted or top-dose-only effect, or another doubt; inactive = no such curve, though single readings can be large; an effect the other way counts as inactive or inconclusive. Non-standard residues stand in square brackets, D forms with d. Residues, ends and D or L forms follow the SMILES beside them. Peptide text beside a SMILES is read from it. *: point of attachment. Sta = CC(C)C[C@H](N)[C@@H](O)CC(=O)O; Isovaleryl = CC(C)CC(=O)*

How the values were obtained:
[1] = Primary qHTS for inhibitors of nuclear receptor binding SET domain protein 2 (NSD2) in an isogenic RCH-ACV NSD2 p.E1099K mutant (9B) (AID 1645876); details: RCH-ACV NSD2 E1099K (9B) viability, CellTiter-Glo, 72 h; series mostly up to 44.9 µM; also: nearly all actives have a fitted effect of over 70% in size; also: potency is read from the fitted curve at half-maximal effect; as to activity change, negative = viability loss: % is scaled to controls: 0 for no effect and ±100 for the full control effect
[2] = Primary qHTS for inhibitors of nuclear receptor binding SET domain protein 2 (NSD2) in an RCH-ACV wild type WT cells (2C) (AID 1645877); details: RCH-ACV (leukaemia line) NSD2 WT (2C) viability, CellTiter-Glo, 72 h; series mostly up to 44.9 µM; also: nearly all actives have a fitted effect of over 70% in size; also: potency is read from the fitted curve at half-maximal effect
[3] = molecular target: Catechol O-methyltransferase (Homo sapiens) (UniProt P21964); assay: Confirmatory Screen for Target Class Profiling of Small Molecule Inhibitors of Methyltransferases (AID 1745852; calls by dose curve; also: potency is read from the fitted curve at half-maximal effect; as to activity change, negative = inhibition: % is scaled to controls: 0 for no effect and ±100 for the full control effect); details: MTase-Glo luminescence, SAH detection, recombinant enzyme, stronger effect = lower value; measured here: COMT max response unless noted
Chain of Catechol O-methyltransferase (Homo sapiens) (P21964 whole entry, looked up): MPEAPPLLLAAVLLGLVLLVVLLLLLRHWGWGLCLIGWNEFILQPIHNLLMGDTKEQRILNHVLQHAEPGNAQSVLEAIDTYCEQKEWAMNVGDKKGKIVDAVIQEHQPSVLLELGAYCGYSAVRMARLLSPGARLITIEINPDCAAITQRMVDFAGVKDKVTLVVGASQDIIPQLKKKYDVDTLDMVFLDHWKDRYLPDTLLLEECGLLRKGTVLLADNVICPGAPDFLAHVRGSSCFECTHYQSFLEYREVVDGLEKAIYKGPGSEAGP

[4] = molecular target: Guanidinoacetate N-methyltransferase (Homo sapiens) (UniProt Q14353); assay: as above; details: MTase-Glo luminescence, SAH detection, recombinant enzyme; activity change, negative = inhibition: at 57.3 µM (top of the series)
[5] = molecular target: Nicotinamide N-methyltransferase (Homo sapiens) (UniProt P40261); assay: as above; details: MTase-Glo luminescence, SAH detection, recombinant enzyme, stronger effect = lower value; measured here: NNMT max response unless noted
Chain of Nicotinamide N-methyltransferase (Homo sapiens) (P40261 whole entry, looked up): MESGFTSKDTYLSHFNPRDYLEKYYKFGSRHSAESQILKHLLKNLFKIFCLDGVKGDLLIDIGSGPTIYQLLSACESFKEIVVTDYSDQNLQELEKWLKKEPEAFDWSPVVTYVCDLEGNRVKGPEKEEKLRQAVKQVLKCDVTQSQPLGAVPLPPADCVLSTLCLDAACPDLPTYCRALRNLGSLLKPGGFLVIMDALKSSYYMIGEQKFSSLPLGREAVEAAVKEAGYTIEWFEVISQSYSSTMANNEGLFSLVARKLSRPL

[6] = molecular target: Phenylethanolamine N-methyltransferase (Homo sapiens) (UniProt P11086); assay: as above; details: MTase-Glo luminescence, SAH detection, recombinant enzyme, stronger effect = lower value; measured here: PNMT max response unless noted
Chain of Phenylethanolamine N-methyltransferase (Homo sapiens) (P11086 whole entry, looked up): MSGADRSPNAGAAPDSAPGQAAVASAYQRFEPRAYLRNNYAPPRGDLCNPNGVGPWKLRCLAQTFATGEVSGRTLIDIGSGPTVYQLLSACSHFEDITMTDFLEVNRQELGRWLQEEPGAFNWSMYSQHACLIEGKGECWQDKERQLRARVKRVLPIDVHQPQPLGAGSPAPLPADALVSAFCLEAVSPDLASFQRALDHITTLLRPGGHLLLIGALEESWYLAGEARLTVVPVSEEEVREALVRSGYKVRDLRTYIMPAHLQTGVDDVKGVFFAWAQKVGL

[7] = NCATS anti-infectives library activity on HEK293 viability as a counter-qHTS vs the C. elegans viability qHTS (AID 1745854); details: HEK293 viability counter-screen; series mostly up to 41.8 µM;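 also: HEK293 cells exposed to compounds for 24 hr before the viability read; % is scaled to controls: 0 for no effect and ±100 for the full control effect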
Summary of the method: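 Compounds were acoustically plated (several concentrations, 1:5, final up to 41.7 uM), then 1500 HEK293 cells added per well and incubated 24 hr at 37C, 5% CO2. CellTiter-Glo was added and luminescence read after 10 min.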

[8] = molecular target: Rap guanine nucleotide exchange factor 3 (Homo sapiens) (UniProt O95398); assay: Confirmatory qHTS for antagonist of cAMP-regulated guanine nucleotide exchange factor 3 (EPAC1) (AID 1645880); details: EPAC1 Rap1B-BODIPY-GDP exchange, fluorescence; series mostly up to 115 µM;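 also: plate controls were DMSO only for no effect and full effect of the ATA control for full effect; nearly all actives have a fitted effect of over 55% in size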
Chain of Rap guanine nucleotide exchange factor 3 (Homo sapiens) (O95398 whole entry, looked up): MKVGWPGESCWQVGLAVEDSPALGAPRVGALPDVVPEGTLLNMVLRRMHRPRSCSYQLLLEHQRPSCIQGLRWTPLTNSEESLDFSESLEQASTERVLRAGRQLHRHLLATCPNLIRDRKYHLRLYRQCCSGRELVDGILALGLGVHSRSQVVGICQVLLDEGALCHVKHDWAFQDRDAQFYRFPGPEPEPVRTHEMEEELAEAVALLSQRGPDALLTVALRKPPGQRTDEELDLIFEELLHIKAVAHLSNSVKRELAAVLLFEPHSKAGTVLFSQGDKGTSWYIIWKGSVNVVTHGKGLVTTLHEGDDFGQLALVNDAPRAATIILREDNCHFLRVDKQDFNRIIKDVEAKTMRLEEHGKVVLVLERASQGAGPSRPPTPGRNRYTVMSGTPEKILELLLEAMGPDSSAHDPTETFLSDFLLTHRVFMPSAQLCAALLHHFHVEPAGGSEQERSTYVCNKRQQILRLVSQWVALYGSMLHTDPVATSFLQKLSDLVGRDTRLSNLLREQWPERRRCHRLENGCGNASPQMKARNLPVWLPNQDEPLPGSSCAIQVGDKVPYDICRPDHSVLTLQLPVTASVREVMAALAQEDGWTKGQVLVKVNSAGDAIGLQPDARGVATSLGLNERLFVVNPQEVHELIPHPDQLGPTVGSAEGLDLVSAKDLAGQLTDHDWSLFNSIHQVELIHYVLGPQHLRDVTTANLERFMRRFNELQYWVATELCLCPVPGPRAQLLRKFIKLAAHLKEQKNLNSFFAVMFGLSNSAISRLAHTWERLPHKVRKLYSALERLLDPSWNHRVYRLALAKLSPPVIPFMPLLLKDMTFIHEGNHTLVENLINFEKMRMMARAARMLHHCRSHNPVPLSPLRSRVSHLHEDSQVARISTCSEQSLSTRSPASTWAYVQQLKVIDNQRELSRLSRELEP
Summary of the method: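 Nucleotide exchange uses 100 nM EPAC1, 250 nM RAP1B-BODIPY-GDP and 50 uM GDP, with compounds in a concentration-titration series. After 5 min at room temperature, fluorescence (480 nm ex/540 nm em) is read every 5 min for 30 min. Data are normalized to control ATA and DMSO.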

[9] = molecular target: Rap guanine nucleotide exchange factor 3 (Homo sapiens) (UniProt O95398); assay: Confirmatory qHTS for agonist of cAMP-regulated guanine nucleotide exchange factor 3 (EPAC1) (AID 1645881); details: EPAC1 Rap1B BODIPY-GDP exchange fluorescence; series mostly up to 154 µM;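 also: EPAC1 catalysed release of BODIPY-GDP from Rap1B seen as fluorescence loss; 100% = effect of cAMP agonist control; nearly all actives have a fitted effect of over 75% in size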
[10] = molecular target: Rap guanine nucleotide exchange factor 4 (Homo sapiens) (UniProt Q8WZA2); assay: Confirmatory qHTS for agonist of cAMP-regulated guanine nucleotide exchange factor 4 (EPAC2) (AID 1645884); details: EPAC2 GEF activity, Rap1B-BODIPY-GDP fluorescence; series mostly up to 154 µM;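 also: nucleotide exchange releases bodipy-GDP from Rap1 and this lowers its fluorescence; % is scaled to controls: 0 for no effect and ±100 for the full control effect; nearly all actives have a fitted effect of over 65% in size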
Chain of Rap guanine nucleotide exchange factor 4 (Homo sapiens) (Q8WZA2 whole entry, looked up): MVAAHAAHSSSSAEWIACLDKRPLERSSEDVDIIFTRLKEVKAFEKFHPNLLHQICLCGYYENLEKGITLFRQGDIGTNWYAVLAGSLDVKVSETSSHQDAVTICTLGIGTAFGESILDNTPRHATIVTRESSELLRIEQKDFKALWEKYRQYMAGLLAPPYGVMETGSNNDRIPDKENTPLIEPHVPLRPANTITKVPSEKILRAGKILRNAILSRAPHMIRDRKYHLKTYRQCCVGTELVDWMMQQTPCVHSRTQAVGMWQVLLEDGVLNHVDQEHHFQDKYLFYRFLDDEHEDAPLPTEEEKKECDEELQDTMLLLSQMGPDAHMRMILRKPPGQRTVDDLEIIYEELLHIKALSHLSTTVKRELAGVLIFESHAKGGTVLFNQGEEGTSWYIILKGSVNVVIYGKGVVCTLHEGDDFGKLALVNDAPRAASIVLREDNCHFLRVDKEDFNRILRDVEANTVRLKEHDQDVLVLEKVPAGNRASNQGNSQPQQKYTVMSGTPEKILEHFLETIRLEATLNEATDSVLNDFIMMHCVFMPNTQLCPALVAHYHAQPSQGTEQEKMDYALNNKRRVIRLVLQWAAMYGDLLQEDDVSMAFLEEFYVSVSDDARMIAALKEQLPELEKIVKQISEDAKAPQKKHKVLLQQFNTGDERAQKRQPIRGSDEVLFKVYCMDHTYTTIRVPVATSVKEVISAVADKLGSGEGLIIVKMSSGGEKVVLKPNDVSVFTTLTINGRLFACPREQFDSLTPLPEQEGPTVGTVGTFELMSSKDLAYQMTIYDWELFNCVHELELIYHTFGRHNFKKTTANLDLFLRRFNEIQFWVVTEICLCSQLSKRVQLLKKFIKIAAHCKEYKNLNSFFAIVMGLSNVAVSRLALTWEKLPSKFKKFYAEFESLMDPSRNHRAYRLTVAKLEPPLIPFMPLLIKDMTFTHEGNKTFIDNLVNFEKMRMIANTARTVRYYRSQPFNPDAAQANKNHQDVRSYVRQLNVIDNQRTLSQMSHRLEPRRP

[11] = molecular target: Rap guanine nucleotide exchange factor 4 (Homo sapiens) (UniProt Q8WZA2); assay: Confirmatory qHTS for antagonist of cAMP-regulated guanine nucleotide exchange factor 4 (EPAC2) (AID 1645885); details: EPAC2 Rap1B-BODIPY-GDP exchange fluorescence, biochemical; series mostly up to 114 µM; also: potency is read from the fitted curve at half-maximal effect; nearly all actives have a fitted effect of over 25% in size
[12] = NCATS anti-infectives library activity on the primary C. elegans qHTS viability assay (AID 1745855; calls by dose curve); details: C. elegans worm area imaging, day 7; series mostly up to 41.8 µM
Summary of the method: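 Viability read-out is GFP fluorescence of PE254-GFP-FLuc C. elegans, measured by laser cytometry (488 nm) at day 0, 3 and 7. Ten L1 worms per well were incubated 7 days at 21 °C with compounds and bacterial capsules in S medium.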

Cc1ccc(C)c(OCCCC(C)(C)C(=O)O)c1
Potency [1]: inactive
Potency [2]: inactive

Cc1nc(-c2ccc(OCC(C)C)c(C#N)c2)sc1C(=O)O
Potency [1]: inactive
Potency [2]: inactive

CC[C@]1(O)C[C@H]2CN(CCc3c([nH]c4ccccc34)[C@@](C(=O)OC)(c3cc4c(cc3OC)N(C=O)[C@H]3[C@@](O)(C(=O)OC)[C@H](OC(C)=O)[C@]5(CC)C=CCN6CC[C@]43[C@@H]65)C2)C1
Potency [1]: 7.5 nM (active) and 59 nM (active)
Potency [2]: 6.7 nM (active) and 29.5 nM (active)

O=C(O)c1cn(-c2ccc(F)cc2)c2cc(N3CCNCC3)c(F)cc2c1=O
Potency [1]: inactive
Potency [2]: inactive

COC(=O)[C@H](Cc1ccccc1)NC(=O)[C@@H](N)CC(=O)O (H-Asp-Phe-OMe)
Potency [1]: inactive
Potency [2]: inactive

CC(C)Oc1ccc2c(=O)c(-c3ccccc3)coc2c1
Potency [1]: inactive
Potency [2]: inactive

O=C(NOCC1CC1)c1ccc(F)c(F)c1Nc1ccc(I)cc1Cl
Potency [1]: 8.41 µM (active) and 23 µM (active)
Potency [2]: 6.68 µM (active) and 20.5 µM (active)

COc1cc(OC)c(C(=O)CCCN2CCCC2)c(OC)c1
Potency [1]: inactive
Potency [2]: inactive

CN(C)c1ccc2nc3ccc(=[N+](C)C)cc-3sc2c1
Potency [1]: 1.32 µM (active) and 2.37 µM (active)
Potency [2]: 1.32 µM (active) and 2.37 µM (active)

COc1cc2c(cc1OC)C1CC(=O)C(CC(C)C)CN1CC2 (centres undefined)
Potency [1]: inactive
Potency [2]: inactive

Cc1cc(=O)oc2cc(O)ccc12
Potency [1]: inactive
Potency [2]: inactive

Clc1ccc(C(Cn2ccnc2)OCc2ccsc2Cl)c(Cl)c1 (centres undefined)
Potency [1]: 18.6 µM (active)
Potency [2]: 18.6 µM (active)

O=C(O)CCNC(=O)c1ccc(N=Nc2ccc(O)c(C(=O)O)c2)cc1
Potency [1]: inactive
Potency [2]: inactive

Nc1cc(C(Cl)=C(Cl)Cl)c(S(N)(=O)=O)cc1S(N)(=O)=O
Potency [1]: inactive
Potency [2]: inactive

Cc1nc2n(c(=O)c1CCN1CCC(c3noc4cc(F)ccc34)CC1)CCCC2
Potency [1]: inactive
Potency [2]: inactive

c1ccc2[nH]c(-c3cscn3)nc2c1
Potency [1]: inactive
Potency [2]: inactive and 13.2 µM (active)

CN(C)c1ccc(O)c2c1C[C@H]1C[C@H]3[C@H](N(C)C)C(=O)C(C(N)=O)=C(O)[C@@]3(O)C(=O)C1=C2O
Potency [1]: inactive
Potency [2]: inactive

Cc1cc2cc3c(C)cc(=O)oc3c(C)c2o1
Potency [1]: inactive
Potency [2]: inactive

Nc1nc(Cl)nc2c1ncn2[C@H]1C[C@H](O)[C@@H](CO)O1
Potency [1]: 0.0468 µM (active)
Potency [2]: 0.0417 µM (active)

C=C(c1ccc(C(=O)O)cc1)c1cc2c(cc1C)C(C)(C)CCC2(C)C
Potency [1]: inactive
Potency [2]: inactive

Clc1ccc(C(Cn2ccnc2)OCc2ccc(Sc3ccccc3)cc2)c(Cl)c1 (centres undefined)
Potency [1]: 18.6 µM (active)
Potency [2]: 16.6 µM (active)

CC(C)c1ccc2oc3nc(N)c(C(=O)O)cc3c(=O)c2c1
Potency [1]: inactive
Potency [2]: inactive

Cn1c(NCCN(CCO)CCCc2ccc([N+](=O)[O-])cc2)cc(=O)n(C)c1=O
Potency [1]: inactive
Potency [2]: inactive

O=C(NCC1CCCCN1)c1cc(OCC(F)(F)F)ccc1OCC(F)(F)F (centres undefined)
Potency [1]: inactive
Potency [2]: inactive

Cc1cc(C2CCCCC2)n(O)c(=O)c1
Potency [1]: 5.8 µM (active) and 266 nM (active) and 7.42 µM (active)
Potency [2]: 3.26 µM (active) and 266 nM (active) and 4.68 µM (active)

O=c1cc(N2CCOCC2)oc2c(-c3ccccc3)cccc12
Potency [1]: 4.17 µM (active)
Potency [2]: 2.63 µM (active)

CC(=O)O[C@H]1C(=O)[C@@]2(C)C([C@H](OC(=O)c3ccccc3)[C@]3(O)C[C@H](OC(=O)[C@H](O)[C@@H](NC(=O)c4ccccc4)c4ccccc4)C(C)=C1C3(C)C)[C@]1(OC(C)=O)CO[C@@H]1C[C@@H]2O (some centres undefined)
Potency [1]: 4.5 nM (active) and 5.9 nM (active)
Potency [2]: 5.1 nM (active) and 5.9 nM (active)

CC1=C(C)C(=O)C(C(CCCCCC(=O)O)c2ccccc2)=C(C)C1=O (centres undefined)
Potency [1]: inactive
Potency [2]: inactive

Cc1nc(Nc2ncc(C(=O)Nc3c(C)cccc3Cl)s2)cc(N2CCN(CCO)CC2)n1
Potency [1]: 0.7 nM (active) and 12.9 nM (active) and 20.9 nM (active)
activity [3]: -54.8%
Potency [4]: 30.4 µM (active)
activity [5]: -33%
activity [6]: -52.6%
outcome [7]: inactive

O=c1ccc2ccc(O)c(O)c2o1
activity [3]: 197%
activity change, negative = inhibition [4]: 2.41%
activity [5]: -4.08%
activity [6]: 2.42%

Cc1c(OCC(F)(F)F)ccnc1CS(=O)c1nc2ccccc2[nH]1 (centres undefined)
activity [3]: 13%
activity change, negative = inhibition [4]: 6.68%
activity [5]: 8.13%
activity [6]: 10%

O=C1NC(=O)C(c2ccccc2[N+](=O)[O-])=C1Nc1ccc(O)c(Cl)c1
Potency [1]: 13.2 µM (active)
Potency [2]: 18.6 µM (active)
outcome [7]: inactive

COC(=O)C1=C(C)NC(C)=C(C(=O)OC(C)C)C1c1cccc2nonc12 (centres undefined)
Potency [8]: inactive
outcome [9]: inactive
outcome [10]: inactive
Potency [11]: 44.1 µM (active)

C[C@H](Cn1cnc2c(N)ncnc21)OCP(=O)(O)O
outcome [7]: inactive

CC(C)CC(=O)N[C@H](C(=O)N[C@H](C(=O)N[C@@H](CC(C)C)[C@@H](O)CC(=O)N[C@@H](C)C(=O)N[C@@H](CC(C)C)[C@@H](O)CC(=O)O)C(C)C)C(C)C (Isovaleryl-VV[Sta]A[Sta]-OH)
Potency [1]: inactive
Potency [2]: inactive
outcome [7]: inactive

N=C(N)c1ccc2cc(OC(=O)c3ccc(N=C(N)N)cc3)ccc2c1
Potency [1]: inactive
Potency [2]: inactive
outcome [7]: inactive
Potency [12]: inactive

N=C(N=C(N)N)N1CCOCC1
Potency [1]: inactive
Potency [2]: inactive
outcome [7]: inactive
Potency [12]: inactive

CCN(CC)CCOc1ccc(Cc2ccccc2)cc1
Potency [2]: 29.9 µM (active)

CN(C)[C@@H](CCOc1cccc2ccccc12)c1ccccc1
Potency [2]: 23.7 µM (active)

Oc1ccc2ccccc2c1SSc1c(O)ccc2ccccc12
Potency [1]: 23.5 µM (active) and 16.4 µM (active)
activity [3]: 22.1%
activity change, negative = inhibition [4]: -0.328%
activity [5]: -8.59%
activity [6]: 2.32%

N[C@@H](Cc1cc(I)c(Oc2cc(I)c(O)c(I)c2)c(I)c1)C(=O)O
Potency [1]: inactive
Potency [2]: inactive
activity [3]: -6.89%
activity change, negative = inhibition [4]: -4.64%
activity [5]: -9.69%
activity [6]: -6.64%

Cc1ccc(NC(=O)c2ccc(CN3CCN(C)CC3)cc2)cc1Nc1nccc(-c2cccnc2)n1
Potency [1]: 15 µM (active) and 20.6 µM (active) and 18.6 µM (active)
Potency [2]: 13.3 µM (active) and 18.4 µM (active) and 16.6 µM (active)
outcome [7]: inactive

Cc1ccc(Nc2nccc(N(C)c3ccc4c(C)n(C)nc4c3)n2)cc1S(N)(=O)=O
Potency [1]: 5.31 µM (active) and 1.83 µM (active) and 4.17 µM (active)
Potency [2]: 9.44 µM (active) and 4.68 µM (active)
activity [3]: -4.72%
activity change, negative = inhibition [4]: 0%
activity [5]: -0.226%
activity [6]: -2.8%

Oc1ccc(OCc2ccccc2)cc1
Potency [1]: inactive and 2.63 µM (active)
Potency [2]: inactive and 4.68 µM (active)
outcome [7]: inactive

CCN(CCO)CCCC(C)Nc1ccnc2cc(Cl)ccc12 (centres undefined)
activity change, negative = viability loss [1]: 1.42% [at 4.96 µM] (inactive) and 7.11% [at 4.96 µM] (inactive)
outcome [2]: inactive [at 4.96 µM]
activity change, negative = cytotoxicity [7]: -19.5% [at 3.71 µM] (inactive)

CCN(CC)CCOc1ccc(Nc2ncc3cc(-c4c(Cl)cccc4Cl)c(=O)n(C)c3n2)cc1
Potency [1]: 0.417 µM (active)
Potency [2]: 0.468 µM (active)
activity [3]: -14.1%
activity change, negative = inhibition [4]: 1.71%
activity [5]: -19.9%
activity [6]: -2.93%

Cc1cc2c(s1)Nc1ccccc1N=C2N1CCN(C)CC1
Potency [2]: 23.5 µM (active)
